Data as given in the OligoGym collection.

Assays:
Experiment in all cases: pooled miR-30 sensor sort-seq; sequence = guide strand
Conditions in all cases: shRNA
IP6K3 = target: IP6K3
INVS = target: INVS
IPO11 = target: IPO11
INPP5F = target: INPP5F
ITFG1 = target: ITFG1
JAM3 = target: JAM3
KCND2 = target: KCND2
KCNK6 = target: KCNK6
KCNRG = target: KCNRG
KHDRBS3 = target: KHDRBS3
KIAA2018 = target: KIAA2018
KIF21A = target: KIF21A
KIAA1279 = target: KIAA1279
KIAA1217 = target: KIAA1217
KIF25 = target: KIF25
KIF2C = target: KIF2C
KIF26A = target: KIF26A

**Q.** Which sensor-assay potency score (higher = more potent) (IP6K3) does the source give for TAGATGACAAGGAGAGAGCTGG here?
**A.** -0.213

**Q.** For TTTGTTTTCTTCCTCTCGCTTT, which sensor-assay potency score (higher = more potent) (INVS) is on record?
**A.** 0.0611

**Q.** Which sensor-assay potency score (higher = more potent) (INVS) does the source give for TTAATATCTGGCAAACATCAGC here?
**A.** -0.861

**Q.** For TTTTCTTCCATAGTACTTGTCT, which sensor-assay potency score (higher = more potent) (IP6K3) is on record?
**A.** 0.567

**Q.** TTTGTAGTAGAACTCGACCCAT was tested. Which sensor-assay potency score (higher = more potent) (IPO11) did it give?
**A.** -0.362

**Q.** With TTTTCCAGCAACAAGAACCGAT as the sequence, how does the sensor-assay potency score (higher = more potent) (IP6K3) read?
**A.** -0.15

**Q.** For TTCATAGAACCTCTGCTCCCGG, which sensor-assay potency score (higher = more potent) (IP6K3) is on record?
**A.** -0.506

**Q.** For TATTTGAGATCTATAGCCCAGA, which sensor-assay potency score (higher = more potent) (IP6K3) is on record?
**A.** -0.584

**Q.** With TTCTTCCATAGTACTTGTCTTT as the sequence, how does the sensor-assay potency score (higher = more potent) (IP6K3) read?
**A.** -1.16

**Q.** With TTACACTTGTCCACCAGTCTTG as the sequence, how does the sensor-assay potency score (higher = more potent) (IP6K3) read?
**A.** -0.0833

**Q.** How did the sensor-assay potency score (higher = more potent) (IP6K3) turn out when TTGTTCTCTGGGTACTCGGAGC was run?
**A.** -1.42

**Q.** For TAAGACGTTATATTGCAGCTTT, which sensor-assay potency score (higher = more potent) (INVS) is on record?
**A.** 0.127

**Q.** Which sensor-assay potency score (higher = more potent) (INVS) does the source give for TAGAAGAGAATGTCCATCTTGG here?
**A.** 0.67

**Q.** Which sensor-assay potency score (higher = more potent) (INPP5F) does the source give for TACCAAGTTAATAATAACCTGT here?
**A.** -0.241

**Q.** With TTCGTGAGAACAACCATAGATT as the sequence, how does the sensor-assay potency score (higher = more potent) (INVS) read?
**A.** -0.97

**Q.** Which sensor-assay potency score (higher = more potent) (INVS) does the source give for TTGGTCAACTAGATCTACCCTT here?
**A.** 0.547

**Q.** How did the sensor-assay potency score (higher = more potent) (INPP5F) turn out when TTACTTTATCAACTTCATCATC was run?
**A.** -1.34

**Q.** How did the sensor-assay potency score (higher = more potent) (IPO11) turn out when TTAACTTCAAAGTTGTAGCTGT was run?
**A.** 0.668

**Q.** Which sensor-assay potency score (higher = more potent) (INVS) does the source give for TTTTAAAAACACTTTAACCGTT here?
**A.** -0.842

**Q.** TTGTAGTAGAACTCGACCCATA was tested. Which sensor-assay potency score (higher = more potent) (IPO11) did it give?
**A.** -0.751

**Q.** With TTATTTTCTATTAATATCTGGC as the sequence, how does the sensor-assay potency score (higher = more potent) (INVS) read?
**A.** 0.295

**Q.** Which sensor-assay potency score (higher = more potent) (IPO11) does the source give for TAAATCTTGATCTTGAAGCAAG here?
**A.** -0.725

**Q.** For TTTTATTCACATCTGCTCCTGC, which sensor-assay potency score (higher = more potent) (INVS) is on record?
**A.** 0.562

**Q.** With TAATTCTAAACCATCTTCCAGA as the sequence, how does the sensor-assay potency score (higher = more potent) (IPO11) read?
**A.** -0.364

**Q.** With TATCTCTACACACATTATCTGT as the sequence, how does the sensor-assay potency score (higher = more potent) (IPO11) read?
**A.** -0.812

**Q.** With TATACTTCTACTGCATTCCAGA as the sequence, how does the sensor-assay potency score (higher = more potent) (IPO11) read?
**A.** -0.431

**Q.** For TTTAAAAACACTTTAACCGTTT, which sensor-assay potency score (higher = more potent) (INVS) is on record?
**A.** -0.562

**Q.** How did the sensor-assay potency score (higher = more potent) (IP6K3) turn out when TGACACTACATTTTCCAGCAAC was run?
**A.** -1.2

**Q.** Which sensor-assay potency score (higher = more potent) (IPO11) does the source give for TTCCACAACCTTGAGCACCTGA here?
**A.** 0.832

**Q.** For TAGATCACCATTGAAATCCATA, which sensor-assay potency score (higher = more potent) (ITFG1) is on record?
**A.** -0.916

**Q.** With TTTAGGTCTGTCAGCTCCCAGT as the sequence, how does the sensor-assay potency score (higher = more potent) (ITFG1) read?
**A.** -0.933

**Q.** TTCCACACTTTCAAATTCCTGT was tested. Which sensor-assay potency score (higher = more potent) (JAM3) did it give?
**A.** 0.0526

**Q.** How did the sensor-assay potency score (higher = more potent) (JAM3) turn out when TGAGTGTCTAGCTCTGTCCGAG was run?
**A.** -0.68

**Q.** With TTGTCTGTCATCACCAGCCCAA as the sequence, how does the sensor-assay potency score (higher = more potent) (KCND2) read?
**A.** -0.744

**Q.** For TCAGCGAACAGATAGAACCAAA, which sensor-assay potency score (higher = more potent) (KCND2) is on record?
**A.** -1.25

**Q.** With AAGGCATCCAAGAAGCTCCAGG as the sequence, how does the sensor-assay potency score (higher = more potent) (KCNK6) read?
**A.** -0.209

**Q.** How did the sensor-assay potency score (higher = more potent) (KCNK6) turn out when TTGTGTACCCATAGCCCACGGT was run?
**A.** -0.627

**Q.** For TTGTCTTCAGAAGATACTGTTC, which sensor-assay potency score (higher = more potent) (KCNRG) is on record?
**A.** -0.478

**Q.** TCTGGTATGATGATAGTCTCTG was tested. Which sensor-assay potency score (higher = more potent) (KCNRG) did it give?
**A.** 0.569

**Q.** For TTGAGATGGAAGTACTTCGCTT, which sensor-assay potency score (higher = more potent) (KHDRBS3) is on record?
**A.** -0.344

**Q.** Which sensor-assay potency score (higher = more potent) (KIAA2018) does the source give for TTGCTGGTCACATCTTCTCTTG here?
**A.** -1.17

**Q.** Which sensor-assay potency score (higher = more potent) (KIF21A) does the source give for TTCTAGTTCATCAATCAGCTTT here?
**A.** -0.0186

**Q.** With TTGAGCTGGAACATGCTGCTGC as the sequence, how does the sensor-assay potency score (higher = more potent) (KIAA2018) read?
**A.** 0.733

**Q.** With TATACTGATTATATAGTGCTTC as the sequence, how does the sensor-assay potency score (higher = more potent) (KIAA1279) read?
**A.** 0.382

**Q.** With TTTCTGCATCTGAACTTCCTGT as the sequence, how does the sensor-assay potency score (higher = more potent) (KIAA2018) read?
**A.** -0.663

**Q.** With TATTTTGTAGCTCTGGTCTGTG as the sequence, how does the sensor-assay potency score (higher = more potent) (KIAA1217) read?
**A.** 0.157

**Q.** How did the sensor-assay potency score (higher = more potent) (KIAA2018) turn out when TTGACTAATTCGAAAAGCCTGG was run?
**A.** -0.327

**Q.** With TAGATTATAAGTACTAGCTAGT as the sequence, how does the sensor-assay potency score (higher = more potent) (KIAA2018) read?
**A.** 0.0786

**Q.** How did the sensor-assay potency score (higher = more potent) (KIAA1279) turn out when TTCTTTGATGATAAAGCTCTGG was run?
**A.** -0.681

**Q.** Which sensor-assay potency score (higher = more potent) (KIAA2018) does the source give for TATCTGATGAATCTTGCTCAAC here?
**A.** -1.15

**Q.** With TTCAATATTGCACATTTCCTTT as the sequence, how does the sensor-assay potency score (higher = more potent) (KIAA1279) read?
**A.** -0.873

**Q.** For TTTCATTTCCATCACATCCTGC, which sensor-assay potency score (higher = more potent) (KIF21A) is on record?
**A.** 0.0152

**Q.** Which sensor-assay potency score (higher = more potent) (KIAA1279) does the source give for TTTTTGATCTCTCTTGTTCAGT here?
**A.** -0.606

**Q.** With TTTCTGTACAGAAACATTGGGG as the sequence, how does the sensor-assay potency score (higher = more potent) (KIAA2018) read?
**A.** -0.202

**Q.** With TTGAACTTCCATTCTGTGCCTT as the sequence, how does the sensor-assay potency score (higher = more potent) (KIAA1217) read?
**A.** 0.894

**Q.** For TAGTAGTCTTGTTAGCTTGGAA, which sensor-assay potency score (higher = more potent) (KIF21A) is on record?
**A.** -0.0525

**Q.** TTGAGCTGCTTGAAGTCTCTGC was tested. Which sensor-assay potency score (higher = more potent) (KIF21A) did it give?
**A.** 0.624

**Q.** With TTTTTTTAAATGTAACTCCGAC as the sequence, how does the sensor-assay potency score (higher = more potent) (KIAA1217) read?
**A.** -0.293

**Q.** With TTGCTGACTAGCTCTGTCCTGA as the sequence, how does the sensor-assay potency score (higher = more potent) (KIF21A) read?
**A.** 0.278

**Q.** For TTGTTGTAGATGACAAACCAGG, which sensor-assay potency score (higher = more potent) (KIAA2018) is on record?
**A.** -1.34

**Q.** Which sensor-assay potency score (higher = more potent) (KIF25) does the source give for TAGAGTCACCGTAATTATCAGG here?
**A.** -1.12

**Q.** For TTGAGCTAGGTAATATAGGTTA, which sensor-assay potency score (higher = more potent) (KIAA1279) is on record?
**A.** -0.261

**Q.** For TAGCTTATTGATGTAAAACTGT, which sensor-assay potency score (higher = more potent) (KIAA1279) is on record?
**A.** -0.47

**Q.** Which sensor-assay potency score (higher = more potent) (KIAA1279) does the source give for TAAAGCTCTAAGTTCAGACTGT here?
**A.** 0.562

**Q.** With ATAACACAAACATTGTACCCAT as the sequence, how does the sensor-assay potency score (higher = more potent) (KIF25) read?
**A.** 0.237

**Q.** With TTGAATGTAGATCTGCTCTTGC as the sequence, how does the sensor-assay potency score (higher = more potent) (KIF21A) read?
**A.** 0.95

**Q.** Which sensor-assay potency score (higher = more potent) (KIF21A) does the source give for TTGATTTGCTGACTAGCTCTGT here?
**A.** 0.32

**Q.** Which sensor-assay potency score (higher = more potent) (KIAA2018) does the source give for TAAACTTCCACTGTTTACCTTC here?
**A.** 0.292

**Q.** For TAGCTCAACTTCTATTTCCTGG, which sensor-assay potency score (higher = more potent) (KIAA1279) is on record?
**A.** 0.213

**Q.** How did the sensor-assay potency score (higher = more potent) (KIAA1279) turn out when TAGGTTATGAGTATAAACCTTT was run?
**A.** -0.128

**Q.** With TTGTTTGAGTCGACCTTCCAGT as the sequence, how does the sensor-assay potency score (higher = more potent) (KIF21A) read?
**A.** -0.666

**Q.** How did the sensor-assay potency score (higher = more potent) (KIF21A) turn out when TTGCAGAACAAGCATCTCCAAG was run?
**A.** -1.19

**Q.** For TTTGTGTTGAGTTAGACGCTGA, which sensor-assay potency score (higher = more potent) (KIAA2018) is on record?
**A.** 0.486

**Q.** How did the sensor-assay potency score (higher = more potent) (KIAA2018) turn out when TAGATTTCGATACAGACTCAGG was run?
**A.** -1.04

**Q.** For TTTTATATAACTATGAATCATA, which sensor-assay potency score (higher = more potent) (KIF21A) is on record?
**A.** -0.753

**Q.** How did the sensor-assay potency score (higher = more potent) (KIAA2018) turn out when TCTGCTTCCAACATCCTGCTGT was run?
**A.** 0.86

**Q.** For TTAATAGGAAACAAGCATCTAA, which sensor-assay potency score (higher = more potent) (KIAA1279) is on record?
**A.** 0.679

**Q.** How did the sensor-assay potency score (higher = more potent) (KIF21A) turn out when TTCAACTGAGCAATCTCTCTGT was run?
**A.** 0.68

**Q.** TATACATTGAATGTAGATCTGC was tested. Which sensor-assay potency score (higher = more potent) (KIF21A) did it give?
**A.** -0.0184

**Q.** With TAGTACTTCAGTGCTGACTTAT as the sequence, how does the sensor-assay potency score (higher = more potent) (KIAA1279) read?
**A.** -0.671

**Q.** How did the sensor-assay potency score (higher = more potent) (KIF2C) turn out when TTGGAGTTGACGGATCTCCGTT was run?
**A.** -0.171

**Q.** Which sensor-assay potency score (higher = more potent) (KIF26A) does the source give for ATCTCGTACACCTTGATCTCGA here?
**A.** -0.604

**Q.** For ATTATTGTAAACTTCCACTATG, which sensor-assay potency score (higher = more potent) (KIF25) is on record?
**A.** -0.786

**Q.** For TTGTCCTTGGTCTTGGAGGCGG, which sensor-assay potency score (higher = more potent) (KIF26A) is on record?
**A.** -1.26
